“And” between values parts separate entries of the source, which are not always exact repeats. Equal entries are not always repeated. The whole screen tested about 5,500 compounds, of which about 2,000 (36%) were called active. About 18% were inconclusive and are not listed. No stated cut-off is given here; in the data, active means normalized growth mostly below about 0.91 (no sharp cut-off); inconclusive means no clear call, values can overlap the other calls; inactive means mostly above about 0.92. The list shows a part of the results.
Assay: chemical genetic growth profiling, strain panel (AID 1159580);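 further: tested at 20 µM; growth read once vehicle control cultures reached saturation at 30 °C; 1 = growth at the plate median or of vehicle wells; lower values mean less growth of the strain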
Conditions: S. cerevisiae deletion strains, growth OD

Measured: normalized growth

O=c1[nH]c(=O)n(C2C[C@H](O)[C@@H](CO)O2)cc1C(F)(F)F (stereo partly specified)
inactive: locus YAL013W, strain DEP1, hits give low values 0.992 | locus YAL021C, strain ccr4, hits give low values 0.999 | locus YAL026C, strain drs2, hits give low values 0.973 | locus YAL030W, strain snc1, hits give low values 0.979 | locus YBL061C, strain skt5, hits give low values 0.974 | locus YBR009C, strain hhf1, hits give low values 0.981 | locus YBR021W, strain FUR4, hits give low values 0.968 | locus YBR023C, strain chs3, hits give low values 0.983 | locus YBR171W, strain sec66, hits give low values 0.965 | locus YBR229C, strain ROT2, hits give low values 0.986 | locus YBR231C, strain swc5, hits give low values 0.976 | locus YBR279W, strain paf1, hits give low values 0.98 | locus YCL011C, strain gbp2, hits give low values 0.954 | locus YCL016C, strain dcc1, hits give low values 0.972 | locus YCL029C, strain bik1, hits give low values 0.971 | locus YCL069W, strain vba3, hits give low values 0.994 | locus YCR088W, strain abp1, hits give low values 0.973 | locus YDL005C, strain med2, hits give low values 0.964 | locus YDL035C, strain GPR1, hits give low values 0.986 | locus YDL040C, strain nat1, hits give low values 0.976 | locus YDL074C, strain BRE1, hits give low values 0.97 | locus YDL101C, strain DUN1, hits give low values 0.987 | locus YDL134C, strain PPH21, hits give low values 1 | locus YDL185W, strain tfp1, hits give low values 0.962 | locus YDL192W, strain arf1, hits give low values 0.981 | locus YDR001C, strain nth1, hits give low values 0.947 | locus YDR069C, strain doa4, hits give low values 0.95 | locus YDR101C, strain arx1, hits give low values 0.981 | locus YDR137W, strain rgp1, hits give low values 0.901 | locus YDR150W, strain NUM1, hits give low values 0.996 | locus YDR159W, strain sac3, hits give low values 0.947 | locus YDR162C, strain NBP2, hits give low values 0.984 | locus YDR195W, strain ref2 0.922 | locus YDR297W, strain sur2, hits give low values 0.969 | locus YDR318W, strain mcm21, hits give low values 0.987 | locus YDR334W, strain swr1, hits give low values 0.964 | locus YDR335W, strain msn5, hits give low values 0.96 | locus YDR388W, hits give low values 0.975 | locus YDR392W, strain spt3, hits give low values 1 | locus YDR502C, strain sam2, hits give low values 0.979 | locus YEL003W, strain gim4, hits give low values 0.979 | locus YEL037C, strain rad23, hits give low values 0.984 | locus YEL061C, strain CIN8 (second series), hits give low values 0.952 | locus YEL061C, strain CIN8, hits give low values 0.995 | locus YER015W, strain faa2, hits give low values 0.972 | locus YER016W, strain bim1, hits give low values 0.978 | locus YER110C, hits give low values 0.966 | locus YER111C, strain swi4, hits give low values 0.976 | locus YER155C, strain BEM2 (second series), hits give low values 0.957 | locus YER155C, strain BEM2, hits give low values 0.984 | locus YER167W, strain BCK2, hits give low values 0.945 | locus YFR010W, strain ubp6, hits give low values 0.953 | locus YGL078C, strain dbp3, hits give low values 0.966 | locus YGL086W, strain mad1, hits give low values 0.979 | locus YGL167C, strain pmr1, hits give low values 0.968 | locus YGL173C, strain kem1, hits give low values 0.98 | locus YGL227W, strain vid30, hits give low values 0.946 | locus YGL240W, strain doc1, hits give low values 1 | locus YGL248W, strain PDE1, hits give low values 0.978 | locus YGL253W, strain hxk2, hits give low values 0.972 | locus YGR078C, strain PAC10, hits give low values 0.997 | locus YGR135W, strain pre9, hits give low values 0.969 | locus YGR229C, strain SMI1, hits give low values 0.963 | locus YGR252W, strain gcn5, hits give low values 0.971 | locus YHR013C, strain ard1, hits give low values 0.923 | locus YHR027C, strain rpn1, hits give low values 0.958 | locus YHR030C, strain SLT2, hits give low values 0.985 and 1.02 | locus YHR079C, strain IRE1 (second series), hits give low values 0.974 | locus YHR079C, strain IRE1, hits give low values 1.03 | locus YHR094C, strain hxt1, hits give low values 0.983 | locus YHR129C, strain ARP1, hits give low values 0.987 | locus YHR142W, strain chs7, hits give low values 0.922 | locus YHR200W, strain rpn10, hits give low values 0.985 | locus YIL066C, strain RNR3, hits give low values 0.986 | locus YIL073C, strain SPO22, hits give low values 0.967 | locus YIL125W, strain kgd1, hits give low values 0.968 | locus YIR030C, strain dcg1, hits give low values 0.969 | locus YJL092W, strain hpr5, hits give low values 0.962 | locus YJL095W, strain BCK1 (second series), hits give low values 0.962 | locus YJL095W, strain BCK1, hits give low values 0.969 and 1.01 | locus YJL115W, strain asf1, hits give low values 0.928 | locus YJL129C, strain trk1, hits give low values 0.916 | locus YJL134W, strain LCB3, hits give low values 0.987 | locus YJL154C, strain vps35, hits give low values 0.975 | locus YJL164C, strain tpk1, hits give low values 0.968 | locus YJL166W, strain qcr8, hits give low values 0.953 | locus YJL168C, strain set2, hits give low values 0.987 | locus YJL187C, strain SWE1 (second series), hits give low values 0.982 | locus YJR043C, strain POL32, hits give low values 0.973 | locus YJR066W, strain TOR1, hits give low values 0.963 | locus YJR075W, strain HOC1, hits give low values 0.991

Source: PubChem BioAssay AID1159580 (chemical genetic matrix, 2015)
